Sampled rows, rich in hits. Any-hit rate of the full collection: about 13%.
USP28 block: blocks human USP28 ubiquitin-rhodamine cleavage; Q96RU2; purified USP28, Ub-rhodamine cleavage fluorescence, 30 min; inhibition, % at 25 µM; actives 3% (n = 47,000)
USP17 block: blocks human USP17 ubiquitin-rhodamine cleavage; inhibition, % at 50 µM; A8MUK1; actives 6.5% (n = 47,000); purified USP17, Ub-rhodamine cleavage fluorescence, 3 h
USP7 inh: inhibitors of human USP7 deubiquitinase; Q93009; purified USP7, Ub-rhodamine cleavage fluorescence; inhibition, % at 20 µM; actives 0.3% (n = 47,000); AID 1645854
USP10 inh: blocks human USP10 ubiquitin-rhodamine cleavage | Q14694 | purified USP10, Ub-rhodamine fluorescence, 60 min | inhibition, % at 20 µM | actives 1.1% (n = 47,000)
USP30 block: inhibitors of human USP30 deubiquitinase | inhibition, % at 25 µM | actives 5.3% (n = 47,000) | AID 1645860 | Q70CQ3 | purified USP30, Ub-rhodamine cleavage fluorescence
USP8 block: blocks human USP8 ubiquitin-rhodamine cleavage; P40818; purified USP8, Ub-rhodamine cleavage fluorescence, 30 min; inhibition, % at 20 µM; actives 4.2% (n = 47,000); AID 1645853
Numbers without * were called inactive; i = inactive; / = no result given. Cut-off read from the data, not from the text of the source: active = inhibition above about 30%; inactive = the rest.

SMILES | USP28 block | USP17 block | USP7 inh | USP10 inh | USP30 block | USP8 block
O=C(COc1cccc(N2CCCC2=O)c1)NCc1ccc2c(c1)OCO2 | 7 | 4 | 12 | 7 | 4 | 7
O=C(COc1ccc(Cl)cc1)N1CCc2nc(-c3ccccc3)sc2C1 | 21 | 13 | -6 | 11 | 22 | 8
Cc1cc(Cl)ccc1NC(=O)CCS(=O)(=O)c1ccc2c(c1)OCC(=O)N2 | -9 | 34* | -2 | 4 | -8 | 1
NS(=O)(=O)c1ccc(CCNC(=O)c2cc(-c3ccc4c(c3)OCO4)nc3ccccc23)cc1 | 14 | -18 | -9 | 16 | -32 | 31*
Cc1nn(-c2ccc(Cl)cc2)c2[nH]c(=O)c(CNCC3CCCO3)cc12 (centres undefined) | -264 | -90 | 5 | 4 | i | 86*
O=c1cc(CN2CCc3ccccc32)cc[nH]1 | -103 | -86 | -17 | -7 | i | 33*
O=C(Nc1nccnc1C(=O)NCc1ccccn1)c1ccccc1 | -12 | -4 | 1 | -1 | -30 | 38*
COc1ccc(C(=O)c2c[nH]c(C(=O)NCCCn3ccnc3)c2)cc1 | 14 | 18 | 5 | 4 | 33* | 21
CC(C)NC(=O)Cn1ccn2nc(-c3ccc(Cl)cc3)cc2c1=O | 18 | 82* | 20 | 23 | 47* | 18
COc1ccc(NC(=O)c2ccc(Nc3nnc(C)c4ccccc34)cc2)cc1 | 66* | 23 | 7 | 5 | 17 | 1
COC(=O)c1ccccc1NC(=O)Cn1c(=O)n(CCCC(=O)NCc2ccco2)c(=O)c2ccccc21 | 58* | 76* | 11 | 54* | 80* | 58*
CC(C)c1ccc(C(C(=O)NC2CCCCC2)N(C(=O)c2cnccn2)c2cccc(F)c2)cc1 (centres undefined) | 16 | 28 | 8 | 3 | 66* | 30*
Cc1cc(/C=C2/C(=N)N3C(c4ccccc4)=CSC3=NC2=O)c(C)n1-c1ccc2ccccc2c1 | -259 | -188 | -160 | -7 | i | -243
N#Cc1cccc(NC(=O)/C=C/c2cccc3ccccc23)c1 | 4 | 35* | -95 | -3 | -15 | 29
Cc1noc(C)c1C(=O)N1C2CCC3(CC2)OC(=O)N(C)CC13 (centres undefined) | 0 | -1 | 1 | 0 | 1 | 3
COc1ccc(C(=O)Nc2nccnc2C(=O)N2CCN(c3ccc(F)cc3)CC2)cc1 | -4 | -15 | -3 | -5 | -20 | -25
COc1cccc(CN2CC=CCC(C3CCN(c4nc(C)cc(C)n4)CC3)C2=O)c1 (centres undefined) | -5 | -12 | -4 | -2 | -55 | 0
COc1ccc(NC(=O)CN2CCC3(CCC2=O)NC(=O)c2ccccc2N3)cc1 (centres undefined) | -3 | -10 | -1 | -4 | -5 | 2
CCOc1cc(CNC(=O)C2CCCN(c3nc4ccc(C)cc4[nH]3)C2)ccc1OC (centres undefined) | -2 | 3 | 3 | -1 | 2 | 13
CCOc1ccccc1C(=O)N1CC(=O)N(Cc2ccccc2OC)CC(O)C1 (centres undefined) | -15 | -9 | -1 | 0 | -10 | -8
Cc1ccc(OCC(=O)NCC(c2ccc3c(c2)CCCN3C)N2CCOCC2)cc1 (centres undefined) | -62 | -62 | -12 | -17 | -234 | -28
CC1=C2[C@H]3OC(=O)[C@@H](C)[C@@H]3CC[C@@]2(C)C(=O)CC1 | 9 | 7 | 2 | -1 | 25 | 17
CCN(c1ccccc1)S(=O)(=O)c1nnc(NC(=O)COc2ccc(Cl)cc2)s1 | -75 | -19 | 7 | 0 | -336 | 39*
O=C(Cc1cccc(F)c1)N1CCC([C@@H]2C[C@H](C(F)F)n3ncnc3N2)CC1 | -1 | 1 | 0 | 2 | -5 | -4
Cc1cc(-c2cc3nc4c(c(=O)n3[nH]2)CN(Cc2cccs2)CC4)no1 | -5 | 7 | 0 | -4 | -4 | -63
CCOc1ccc(-n2c(C)c3c(C)nn4cc(-c5ccccc5)cc4c3c2C)cc1 | 9 | 31* | 10 | 9 | 32* | 29
Cc1cc(NC(=O)CSc2nc3c(cnn3-c3ccc(F)cc3)c(=O)[nH]2)no1 | -1 | 2 | 6 | 11 | 21 | -29
Cc1oc2cc3oc(=O)c(CC(=O)N4CCC5(O)CCCCC5C4)c(C)c3cc2c1C (centres undefined) | 7 | 5 | -37 | -2 | 23 | 0
CSc1cccc(NC(=O)COc2cccc3ccccc23)c1 | 35* | 41* | 15 | 26 | 78* | 43*

Compound activity (PubChem)
